KB-V1 cytotox – kills drug-selected multidrug resistant KB-V1 cells | KB-V1 MDR cells viability, CellTiter-Glo, 72 h | Potency, µM (doses to about 46.1 µM), actives largely listed as cytotoxic | AID 1347076 | actives 3.4% (n = 400,000); further: nearly all actives have a fitted effect of over 60% in size
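KB-V1 MDR subline cells in DMEM (phenol-red free, 10% FBS) exposed to compounds in qHTS concentration series for 72 h at 37 degrees C. Viability read by CellTiter-Glo luminescence; concentration-effect curves fitted after normalization and correction.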
Giardia killer – kills Giardia lamblia | Giardia lamblia trophozoite viability | activity change, % at 7.66 µM, hits read low | actives 0.15% (n = 340,000); in the data active means activity change below about -80%; inconclusive means between about -30% and that limit;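 further: parasites exposed to compound for two days anaerobically before the ATP read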
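Media and compound were dispensed first, then trophozoites at 100 cells/well; plates sat 48 hrs at 37 deg C without oxygen before ATP luminescence reagent was added and read after 15-30 min at room temperature.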
A549 viability – A549 cytotoxicity, counter-screen for Nrf2 inhibitors. A549 ARE-Fluc cells, CellTiter-Fluor viability, 18-24 h. Potency, µM (doses to about 46 µM), usual class: inhibitors. actives 0.16% (n = 390,000)
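Cytotoxicity counterscreen: CellTiter-Fluor fluorescence was measured in A549 ARE_Fluc cells after 18-24 h of compound exposure in a concentration series. The subsequent BugLite luminescent read reports ARE-luciferase activity.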
Nrf2 inh – inhibitors of Nrf2 signaling; Potency, µM (top dose mostly 46 µM), most hits filed as inhibitors; A549 ARE-Fluc reporter, luciferase luminescence, 18-24 h; actives 2.1% (n = 360,000); further: nearly all actives have a fitted effect of over 60% in size
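In this cell-based qHTS, ARE-driven firefly luciferase in A549 cells reports Nrf2 activity; the luminescent signal after BugLite lysis is the measured value, with a prior CellTiter-Fluor read for cell health.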
KB-3-1 cytotox – kills parental KB-3-1 adenocarcinoma cells. actives 1.4% (n = 400,000). Potency, µM (doses to about 46.1 µM), most hits filed as cytotoxic. KB-3-1 viability, CellTiter-Glo ATP luminescence, 72 h. AID 1347075; further: nearly all actives have a fitted effect of over 60% in size
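Parental KB-3-1 adenocarcinoma cells in phenol-red-free DMEM with 10% FBS were pin-treated with compounds at several concentrations, incubated 72 h at 37 °C, and viability read by CellTiter-Glo luminescence; concentration-effect curves were fitted after normalization.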
PI4K2A block – PI4K2A (human) kinase inhibition. Q9BTU6. purified PI4K2A, ADP-Glo luminescence, 1 h; hits give low values. activity change, negative = inhibition, % at 76.9 µM. actives 0.13% (n = 420,000); in the data active means activity change below about -50%; inconclusive means mostly about -30% to -49%
Target sequence (Q9BTU6 whole entry, looked up): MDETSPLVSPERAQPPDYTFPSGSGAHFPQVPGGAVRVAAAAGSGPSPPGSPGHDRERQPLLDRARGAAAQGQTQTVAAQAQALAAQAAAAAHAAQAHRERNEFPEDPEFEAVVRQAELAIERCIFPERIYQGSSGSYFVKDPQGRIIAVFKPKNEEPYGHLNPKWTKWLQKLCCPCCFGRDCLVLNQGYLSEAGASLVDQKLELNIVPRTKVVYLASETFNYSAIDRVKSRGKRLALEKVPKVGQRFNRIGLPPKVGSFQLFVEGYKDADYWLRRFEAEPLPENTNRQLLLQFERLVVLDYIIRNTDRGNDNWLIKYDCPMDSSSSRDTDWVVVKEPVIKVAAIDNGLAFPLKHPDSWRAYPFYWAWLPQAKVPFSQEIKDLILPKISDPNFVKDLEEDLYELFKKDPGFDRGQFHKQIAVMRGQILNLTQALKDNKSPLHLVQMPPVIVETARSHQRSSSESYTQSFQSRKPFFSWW
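Compounds are screened against recombinant PI4K2A using PI as substrate and ATP, the latter dispensed at 300 microM. Reactions run one hour at ambient temperature before ADP-Glo detection; full inhibition defined by wells lacking enzyme.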
Hits are given with their value; - = inactive; ? = inconclusive; . = no result shown; ! = a repeat was not active. In the library only some 5.7% were active in any assay of this set; here they are far more common. Unless noted, the call rests on the fitted dose curve; in most records, active means well fitted curve in the direction sought with a large enough effect; inconclusive means small, poorly fitted or top-dose-only effect, or another doubt; inactive means no such curve, though single readings can be large; an effect the other way counts as inactive or inconclusive.

SMILES	KB-V1 cytotox	Giardia killer	A549 viability	Nrf2 inh	KB-3-1 cytotox	PI4K2A block
Cc1ccc(NC(=O)c2cccc3c2-c2ccccc2C3=O)c(C)c1	.	.	.	.	.	-
CCCN(CC(=O)Nc1cc(Cl)ccc1Cl)C(=O)c1ccc(N2CCCC2=O)cc1	7.3µM	-	-	-	?	-
Cc1cccc(N2CCN(C(=O)C3CCN(S(=O)(=O)N4CCOCC4)CC3)CC2)c1C	?	-	-	20.6µM	-	-
Cc1ccc(NS(=O)(=O)c2ccc(C(=O)N3CCCCCCC3)cc2)cc1	-	-	-	21µM	-	-
CCC(=O)Nc1cccc(-c2cc3ccccc3oc2=O)c1	-	-	-	?	-	-
O=C(CNC(=O)c1ccccc1)NCC(=O)OCC(=O)c1ccc2ccccc2c1	-	-	-	-	?	.
CC(=O)c1ccccc1OCC(=O)Nc1cccc(S(=O)(=O)N2CCCC2)c1	-	-	-	13µM	-	-
O=C(Nc1ccc(N2C(=O)[C@@H]3[C@H](C2=O)[C@@H]2C=C[C@H]3C2)c(Cl)c1)c1ccccn1	.	.	.	.	.	-
COc1ccccc1C1(CCNC(C)c2cccs2)CCOC(C(C)C)C1 (stereo not drawn)	?	-	-	-	-	-
CCOc1ccc(CCNC(=O)c2cc3sccc3n2Cc2cccc(C)c2)cc1OCC	.	.	.	.	.	-
COc1cccc(OC)c1C(=O)Nc1cc(C)nn1-c1nc2ccccc2[nH]1	3.26µM	-	?	?	14.6µM	-
Cc1ccccc1NC(=O)CN1C(=O)N/C(=C\c2ccccc2OCc2ccc(C(=O)O)cc2)C1=O	-	-	-	-	-	-51
CN1CCN(C(=S)SCc2nc(N)nc(Nc3ccc(F)cc3)n2)CC1	-	-	-	-	-	-
O=C(N/N=C/c1ccccc1)c1n[nH]c2c1CCCC2	?	-	-	?	?	-
Clc1ccc(CO/N=C/c2c(-c3ccccc3)nc3n2CCS3)c(Cl)c1	15µM	-	-	?	-	-
Nc1nc2c(nnn2C2CC(O)C(CO)O2)c(=O)[nH]1 (stereo not drawn)	1.3µM	.	.	.	2.3µM	-
Cc1onc(-c2ccccc2Cl)c1C(=O)N1CCc2ccccc21	23µM	-	-	-	-	-
Cc1cccc(Cn2cc(/C=C/[N+](=O)[O-])c3ccccc32)c1	-	-	.	16µM	?	-
Cc1ccc(-n2c(SCC(=O)O)nc3sc4c(c3c2=O)CCCC4)cc1	-	-	-	-	-	-
COC(=O)[C@@]12C[C@@H](CC(=O)N3CCCCC3)C(=O)N(Cc3cccc4ccccc34)C1=CCC(C)(C)C2	?	.	.	.	?	-
CCOC(=O)c1ccc(NC(=O)N2CCN(c3ccccn3)CC2)cc1	16µM	-	-	?	-	-
CCC(C)NC(=O)c1ccccc1NC(=O)c1ccc(CSc2ccc(C)cc2)cc1 (stereo not drawn)	-	-	-	.	-	-
CCCC/C=C/[C@@H](c1ccccc1)C1COC(=O)CC1O (stereo partly drawn)	.	-	-	-	.	.
CN(C)c1ccc(N=Cc2ccnc3ccccc23)cc1	-	.	.	.	-	.
N#Cc1cccc(NC(=O)OCCN2C(=O)CCC23CCC(c2ccc(Cl)cc2)CC3)c1 (stereo not drawn)	.	.	.	.	.	-
SMILES	KB-V1 cytotox	Giardia killer	A549 viability	Nrf2 inh	KB-3-1 cytotox	PI4K2A block
CC(C)(C)c1ccc(OCCC(=O)Nc2cccc(S(=O)(=O)N3CCCCC3)c2)cc1	21µM	-	-	?	?	-
O=C(NCc1ccco1)c1ccc(Cn2c(SCc3ccc(F)cc3)nc3cccnc32)cc1	.	.	-	-	.	-
CN1C(=O)C[C@@](C#N)(C(=O)NCC(F)(F)F)[C@H]1c1ccccc1	.	.	.	.	.	-
CCOc1ccc(C(=O)Nc2ccc(NC(=O)c3ccccc3)cc2)cc1Br	-	-	-	-	-	-
CCOC(=O)c1cnc2ccccc2c1Nc1cccc(OC)c1	?	.	-	.	-	-
O=C(CSc1nc(=O)[nH]c2c1CCCC2)Nc1ccccc1C(F)(F)F	.	.	-	.	.	-
CSc1cccc(NC(=O)C2CCN(S(=O)(=O)c3ccc(F)cc3)CC2)c1	-	-	-	15µM	-	-
N#CCCN1CCN(Cc2cc(-c3ccccc3)ccc2O)CC1	21µM	-	?	-	-	-
CCC1N=C(SC)NC(C)=C1C(=O)c1ccccc1 (stereo not drawn)	-	-	-	-	-	-
O=C(Cn1c2c(sc1=O)C1c3ccccc3OCC1CS2)Nc1ccc(Cl)c(Cl)c1 (stereo not drawn)	-	-	-	-	16µM	-
CCCCCc1c(O)c2ccccc2[nH]c1=O	16µM	-	-	-	-	-
Cc1cc(C)c2c(CC(=O)Nc3ccc(S(=O)(=O)N4CCCC(C)C4)cc3)coc2c1 (stereo not drawn)	-	.	-	-	-	-
COc1ccc(/C=C/c2ccc3ccccc3[n+]2C)cc1OC	-	-	-	-	10.3µM!	-
Cc1ccccc1CSCC(=O)Nc1ccccc1-c1ccccc1	23.1µM	-	?	-	-	-
Cc1cc(NC(=O)C2CCCN2C(=O)Nc2cccc(Cl)c2)ccc1-n1cnnn1 (stereo not drawn)	-	-	-	16µM	-	-
COc1ccc(/C=C2\C=Cc3ccccc32)cc1OC	-	.	.	.	-	.
CNCc1ccccc1Sc1ccc(OC)cc1	-	-	-	-	-	-
O=C(COC(=O)C12CC3CC(CC(O)(C3)C1)C2)NCc1ccco1	.	-	-	-	.	.
COc1ccc(COC(=O)NC2CCN(S(=O)(=O)c3ccc(OC)cc3)CC2)cc1	7.3µM	-	-	-	-	-
CN1CCCN(C(=O)C2CCCN(C(=O)c3ccc4c(c3)NC(=O)CS4)C2)CC1 (stereo not drawn)	.	.	.	.	.	-
O=C(OCc1cn(Cc2ccc(F)cc2F)nn1)N1CCCC1	.	.	.	.	.	-
Cc1sc2ncn(CCC(=O)O)c(=O)c2c1C	-	-	-	-	-	-
COCc1ccc(C(=O)NC2CCCc3c2cnn3-c2ccc(C)c(C)c2)o1 (stereo not drawn)	-	-	-	14.6µM	-	-
COc1ccc(CNc2cc(C)ccc2C)c(OC)c1OC	15µM	-	-	.	-	-
Cc1ccc(S(=O)(=O)N2CCC(C(=O)OCC(=O)N3CC(C)CC(C)C3)CC2)cc1C (stereo not drawn)	-	-	-	-	-	-
Cc1cc(C)c(CSc2ncc(-c3ccc([N+](=O)[O-])cc3)[nH]2)c(C)c1	23.1µM	-	-	?	?	-

Bioassay records from PubChem.
